Experimental data taken from PubChem BioAssay (Tox21).
Values joined by “and” are separate entries in the source; they are usually repeats but may differ in a detail not shown here. Equal values may be shown once. Inconclusive results are not listed. Where a call stands in place of a potency, no number is given. Where a structure was tested more than once in an assay, its records may differ in their call. Active and inactive are the calls of the source. Unless noted, the call rests on the fitted dose curve.

Tests used:
[1] = Nuclear factor erythroid 2-related factor 2/antioxidant responsive element (Nrf2/ARE) small molecule agonists: qHTS cell viability counter screen in human keratinocytes (AID 1919968; active means well fitted curve in the direction sought with a large enough effect in the repeat runs; an effect the other way counts as inactive or inconclusive; further: nearly all actives have a fitted effect of over 55% in size)
Method in brief: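 CellTiter-Fluor fluorescence, read 1 h after reagent, gave viability in the same wells as the ARE-luciferase assay. KeratinoSens cells (1,500/well) had 23 h compound exposure at 37 C/5% CO2 following 5 h plating.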

[2] = Nuclear factor erythroid 2-related factor 2/antioxidant responsive element (Nrf2/ARE) small molecule agonists: luciferase reporter gene qHTS assay in human keratinocytes (AID 1919969); further: nearly all actives have a fitted effect of over 35% in size; further: potency means the concentration at half of the fitted maximal effect
[3] = biological target: Gonadotropin-releasing hormone receptor (Homo sapiens) (UniProt P30968); test: Human gonadotropin-releasing hormone receptor (GnRHR) small molecule agonists, calcium flux assay in GnRHR-HEK293 cells (AID 1920063); further: nearly all actives have a fitted effect of over 35% in size
Method in brief: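 Agonist mode: compounds at 15 concentrations, in triplicate, went onto calcium dye-loaded GnRHR-HEK293 cells. Intracellular calcium was then followed as 480/540 nm fluorescence at 1 s intervals over 3 min.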

[4] = biological target: KiSS-1 receptor (Homo sapiens) (UniProt Q969F8); test: Human kisspeptin (KISS1R) small molecule agonists, calcium flux assay in KISS1R-HEK293 cells (AID 1920064; active means well fitted curve in the direction sought with a large enough effect in the repeat runs; an effect the other way counts as inactive or inconclusive)
Method in brief: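 Agonist mode: intracellular calcium rise tracked at 1 s intervals over 3 min (480/540 nm) immediately after compound addition to dye-loaded KISS1R-HEK293 stable cells. Each compound tested at 15 concentrations in triplicate.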

[5] = G protein-coupled receptor (GPCR) small molecule agonists, calcium flux assay: HEK293 wild type cell line counter screen (AID 1920065)
Method in brief: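 Calcium flux counter screen: compound added in agonist mode at 15 concentrations in triplicate to dye-loaded parental HEK293 cells. Fluorescence (480/540) read kinetically for 3 min; ATP served as positive control.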

[6] = p53 small molecule agonists, cell-based qHTS assay with human liver microsomes (AID 1963577);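 further: p53 response element beta-lactamase reporter cells with liver microsomes plus NADPH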
Method in brief: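 Steps: plate p53RE-bla cells, incubate 5 h at 37 C; add compound in DMSO; add microsomes (0.5 mg/mL final) and NADPH (0.5 mg/mL final); incubate 16 h at 37 C; add LiveBLAzer, 2 h RT; read fluorescence.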

[7] = p53 small molecule agonists, cell-based qHTS assay with rat liver microsomes (AID 1963578)
Method in brief: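 Metabolic activation is supplied by rat liver microsomes with NADPH (each 0.5 mg/mL final). p53RE-bla cells incubate with compound 16 h at 37 C; reporter activity is measured by LiveBLAzer fluorescence.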

[8] = p53 small molecule agonists, cell-based qHTS assay with human liver microsomes: qHTS cell viability counter screen (AID 1963579); further: nearly all actives have a fitted effect of over 45% in size
Method in brief: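 After the 460/530 nm beta-lactamase read, CellTiter-Glo was added to the same wells and luminescence measured after 30 min at room temperature, giving viability of p53RE-bla cells treated 16 h with compounds plus microsomes and NADPH.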

[9] = p53 small molecule agonists, cell-based qHTS assay with rat liver microsomes: qHTS cell viability counter screen (AID 1963580); further: nearly all actives have a fitted effect of over 45% in size
Method in brief: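 Rat liver microsome (0.5 mg/mL final) and NADPH (0.5 mg/mL final) co-incubation with compounds for 16 h at 37 C on HCT-116 p53RE-bla cells; cytotoxicity taken from intracellular ATP luminescence.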

[10] = p53 small molecule agonists, cell-based qHTS assay: qHTS cell viability counter screen (AID 1963581); further: nearly all actives have a fitted effect of over 45% in size
Method in brief: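 Counter screen read by CellTiter-Glo luminescence (ATP content, 30 min at room temperature), run in the same wells as the beta-lactamase reporter read. HCT-116 p53RE-bla cells saw compounds for 16 h at 37 C.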

[11] = p53 small molecule agonists, cell-based qHTS assay (AID 1963582; active means well fitted activation curve with a large enough effect in the signal ratio in the repeat runs, not every such curve was filed as active; the % refers to the signal ratio)
Method in brief: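 Read-out is beta-lactamase FRET fluorescence after 2 h at room temperature with LiveBLAzer B/G substrate. p53 response element-bla cells were treated 16 h at 37 C with compounds in DMSO, added 5 h after seeding.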

[12] = biological target: 5-hydroxytryptamine receptor 2A (Homo sapiens) (UniProt P28223); test: 5-hydroxytryptamine receptor 2A (HTR2A) small molecule antagonists, cell-based qHTS assay (AID 1963586); further: nearly all actives have a fitted effect of over 45% in size; further: potency means the concentration at half of the fitted maximal effect
Method in brief: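 CHO cells stably expressing human HTR2A were plated for 18 h at 37 C, then loaded with calcium dye for 1 h. Compounds were preincubated 5 min at room temperature before DOI (4 nM solution) was added. Kinetic fluorescence was read for 3 min.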

[13] = biological target: 5-hydroxytryptamine receptor 2A (Homo sapiens) (UniProt P28223); test: 5-hydroxytryptamine receptor 2A (HTR2A) small molecule agonists, cell-based qHTS assay (AID 1963587); further: nearly all actives have a fitted effect of over 30% in size; further: potency means the concentration at half of the fitted maximal effect
Method in brief: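 Kinetic calcium-flux fluorescence (2 min, 1 sec intervals) after compound addition in agonist mode. HTR2A-CHO cells were cultured 18 h, then dye-loaded 1 h at 37 C.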

[14] = biological target: Muscarinic acetylcholine receptor M1 (Homo sapiens) (UniProt P11229); test: Cholinergic receptor muscarinic 1 (CHRM1) small molecule antagonists, cell-based qHTS assay (AID 1963588); further: nearly all actives have a fitted effect of over 40% in size
Method in brief: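 Compounds were tested at 15 concentrations in three independent runs. Dye-loaded CHRM1-CHO cells were exposed 5 min at room temperature before stimulation by acetylcholine added at 50nM. Intracellular calcium was read kinetically on FDSS for 3 min.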

[15] = biological target: Muscarinic acetylcholine receptor M1 (Homo sapiens) (UniProt P11229); test: Cholinergic receptor muscarinic 1 (CHRM1) small molecule agonists, cell-based qHTS assay (AID 1963589); further: nearly all actives have a fitted effect of over 35% in size
Method in brief: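 Agonist-mode calcium-flux screen: compounds at 15 concentrations, three independent runs, were pin-transferred onto dye-loaded human CHRM1-CHO cells. Fluorescence was then recorded kinetically every second over minutes.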

[16] = cAMP Responsive Elements (CRE) small molecule agonists, cell-based qHTS assay (AID 1963590)
Method in brief: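 Agonist mode: compound added to CRE-bla HEK 293T cells (2,000/well, 18 h after plating) for 3 h at 37 C/5% CO2. Reporter activity detected via FRET beta-lactamase substrate, 2 h room-temperature loading.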

[17] = cAMP Responsive Elements (CRE) small molecule antagonists, cell-based qHTS assay (AID 1963591; active means well fitted inhibition curve with a large enough effect in the signal ratio in the repeat runs, not every such curve was filed as active; the % refers to the signal ratio)
Method in brief: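 Antagonist mode: compounds are added alongside the adenylyl cyclase activator NKH477 (0.25 uM final) to CRE-bla HEK293T cells for 3 h. LiveBLAzer FRET substrate, 2 h at room temperature, reports bla expression.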

[18] = biological target: Beta-2 adrenergic receptor (Homo sapiens) (UniProt P07550); test: Adrenergic beta2 receptor (ADRB2) small molecule antagonists, cell-based qHTS assay (AID 1963592); further: series mostly up to about 92 µM; nearly all actives have a fitted effect of over 50% in size
Method in brief: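 Assay format: CHO-ADRB2 cells, 18-20hr seeding at 37C/5% CO2, then compound plus 1nM isoproterenol agonist mix for 0.5hr RT. Homogeneous time-resolved fluorescence cAMP detection after 1hr, expressed as 665/615 nm ratio.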

[19] = biological target: D(2) dopamine receptor (Homo sapiens) (UniProt P14416); test: Dopamine D2 receptor (DRD2) small molecule agonists, cell-based qHTS assay (AID 1963594); further: nearly all actives have a fitted effect of over 35% in size
Method in brief: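 cAMP accumulation in DRD2-HEK293 cells measured by HTRF after 1 h detection; compounds added 10 min before NKH477 (200nM […]) forskolin-analogue stimulation, 30 min at room temperature, with Ro20-1724 present at 0.1 mM final.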

[20] = biological target: D(2) dopamine receptor (Homo sapiens) (UniProt P14416); test: Dopamine D2 receptor (DRD2) small molecule antagonists, cell-based qHTS assay (AID 1963595; active means well fitted inhibition curve with a large enough effect in the signal ratio in the repeat runs, with a control signal flat; the % refers to the signal ratio)
Method in brief: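 Antagonist mode in DRD2-HEK293 cells: after compound addition with 0.1 mM Ro20-1724, cells received quinpirole (12 nM) and NKH477 (200 nM) for 30 min at room temperature; HTRF cAMP read after 1 h detection.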

Sequence of Gonadotropin-releasing hormone receptor (Homo sapiens) (P30968 whole entry, looked up): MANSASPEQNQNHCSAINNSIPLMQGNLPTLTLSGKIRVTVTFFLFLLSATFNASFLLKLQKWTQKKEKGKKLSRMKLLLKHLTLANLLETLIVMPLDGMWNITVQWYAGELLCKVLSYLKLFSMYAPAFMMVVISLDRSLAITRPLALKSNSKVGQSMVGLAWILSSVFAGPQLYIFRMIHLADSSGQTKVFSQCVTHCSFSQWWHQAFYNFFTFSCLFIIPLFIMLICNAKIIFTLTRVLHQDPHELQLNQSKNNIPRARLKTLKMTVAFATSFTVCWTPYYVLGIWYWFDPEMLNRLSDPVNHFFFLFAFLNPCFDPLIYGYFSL
Sequence of KiSS-1 receptor (Homo sapiens) (Q969F8 whole entry, looked up): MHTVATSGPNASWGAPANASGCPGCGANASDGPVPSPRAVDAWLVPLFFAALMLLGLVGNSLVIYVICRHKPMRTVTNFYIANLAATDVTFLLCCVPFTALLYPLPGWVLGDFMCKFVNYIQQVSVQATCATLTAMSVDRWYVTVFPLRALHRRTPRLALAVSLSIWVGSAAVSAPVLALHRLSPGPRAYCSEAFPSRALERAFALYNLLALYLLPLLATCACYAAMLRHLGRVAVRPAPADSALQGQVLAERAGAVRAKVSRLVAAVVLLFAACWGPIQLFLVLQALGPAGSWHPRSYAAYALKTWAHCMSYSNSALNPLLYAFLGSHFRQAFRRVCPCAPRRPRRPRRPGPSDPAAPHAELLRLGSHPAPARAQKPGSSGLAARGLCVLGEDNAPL
Sequence of 5-hydroxytryptamine receptor 2A (Homo sapiens) (P28223 whole entry, looked up): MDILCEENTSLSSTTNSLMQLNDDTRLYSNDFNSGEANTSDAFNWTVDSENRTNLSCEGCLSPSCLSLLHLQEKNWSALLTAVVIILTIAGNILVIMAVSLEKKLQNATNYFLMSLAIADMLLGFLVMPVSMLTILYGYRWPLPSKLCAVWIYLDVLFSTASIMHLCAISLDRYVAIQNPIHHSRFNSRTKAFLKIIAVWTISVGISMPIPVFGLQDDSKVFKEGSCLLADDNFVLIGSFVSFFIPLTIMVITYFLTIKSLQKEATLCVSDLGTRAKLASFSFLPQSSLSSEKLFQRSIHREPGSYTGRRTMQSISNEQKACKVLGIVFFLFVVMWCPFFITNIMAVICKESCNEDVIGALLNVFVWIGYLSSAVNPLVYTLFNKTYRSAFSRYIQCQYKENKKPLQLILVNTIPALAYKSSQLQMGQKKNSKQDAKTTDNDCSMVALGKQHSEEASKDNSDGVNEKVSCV
Sequence of Beta-2 adrenergic receptor (Homo sapiens) (P07550 whole entry, looked up): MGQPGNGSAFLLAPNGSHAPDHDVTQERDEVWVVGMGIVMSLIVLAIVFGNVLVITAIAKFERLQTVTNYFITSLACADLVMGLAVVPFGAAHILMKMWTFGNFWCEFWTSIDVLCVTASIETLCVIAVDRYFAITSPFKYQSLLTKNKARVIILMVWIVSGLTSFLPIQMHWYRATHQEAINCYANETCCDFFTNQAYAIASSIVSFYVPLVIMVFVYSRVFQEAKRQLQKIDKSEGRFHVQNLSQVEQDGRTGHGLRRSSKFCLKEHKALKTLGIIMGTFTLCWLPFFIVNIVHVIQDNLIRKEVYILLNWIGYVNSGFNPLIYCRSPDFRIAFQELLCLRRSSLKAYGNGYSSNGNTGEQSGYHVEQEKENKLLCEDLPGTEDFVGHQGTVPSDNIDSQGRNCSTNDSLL
Sequence of D(2) dopamine receptor (Homo sapiens) (P14416 whole entry, looked up): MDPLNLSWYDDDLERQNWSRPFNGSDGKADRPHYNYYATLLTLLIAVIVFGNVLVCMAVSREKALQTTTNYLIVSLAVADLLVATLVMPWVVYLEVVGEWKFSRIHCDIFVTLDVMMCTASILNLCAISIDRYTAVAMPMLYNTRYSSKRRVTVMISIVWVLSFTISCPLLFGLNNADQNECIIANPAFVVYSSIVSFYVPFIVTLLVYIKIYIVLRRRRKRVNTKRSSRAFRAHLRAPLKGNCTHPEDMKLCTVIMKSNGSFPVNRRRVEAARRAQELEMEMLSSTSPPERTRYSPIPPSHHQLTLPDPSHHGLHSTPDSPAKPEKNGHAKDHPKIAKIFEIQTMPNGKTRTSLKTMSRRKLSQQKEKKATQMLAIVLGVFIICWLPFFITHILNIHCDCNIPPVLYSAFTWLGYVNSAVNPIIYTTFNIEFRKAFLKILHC
Sequence of Muscarinic acetylcholine receptor M1 (Homo sapiens) (P11229 whole entry, looked up): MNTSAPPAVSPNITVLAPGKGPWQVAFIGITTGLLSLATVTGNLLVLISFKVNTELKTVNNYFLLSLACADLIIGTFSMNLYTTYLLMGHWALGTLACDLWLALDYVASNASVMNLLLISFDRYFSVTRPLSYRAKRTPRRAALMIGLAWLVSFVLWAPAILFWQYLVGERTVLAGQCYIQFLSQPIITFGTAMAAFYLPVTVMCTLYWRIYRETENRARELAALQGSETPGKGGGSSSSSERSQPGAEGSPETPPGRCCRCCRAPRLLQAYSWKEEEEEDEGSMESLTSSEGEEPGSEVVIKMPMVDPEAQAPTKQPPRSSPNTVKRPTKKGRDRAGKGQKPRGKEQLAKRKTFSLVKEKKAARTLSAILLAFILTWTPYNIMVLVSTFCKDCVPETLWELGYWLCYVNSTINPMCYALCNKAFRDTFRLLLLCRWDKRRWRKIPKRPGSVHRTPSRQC

Structure (SMILES) | Potency [1] | Potency [2] | Potency [3] | Potency [4] | Potency [5] | Potency [6] | Potency [7] | Potency [8] | Potency [9] | Potency [10] | Potency [11] | Potency [12] | Potency [13] | Potency [14] | Potency [15] | Potency [16] | Potency [17] | Potency [18] | Potency [19] | Potency [20]
CC(=O)c1ccc(O)cc1 | inactive | inactive | inactive | inactive | inactive | inactive | inactive | inactive | inactive | inactive | inactive | inactive | inactive | inactive | inactive | inactive | inactive | inactive | inactive | inactive
OCCc1ccccc1 | inactive | inactive | inactive | inactive | inactive | inactive | inactive | inactive | inactive | inactive | inactive | inactive | inactive | inactive | inactive | inactive | inactive | inactive | inactive | inactive
C=C(C)C1CC=C(C)CC1 (stereo unspecified) | inactive | inactive | inactive | inactive | inactive | inactive | inactive | inactive | inactive | inactive | inactive | inactive | inactive | inactive | inactive | inactive | inactive | inactive | inactive | inactive
O=[N+]([O-])c1cccc(Cl)c1 | inactive | inactive | inactive | inactive | inactive | inactive | inactive | inactive | inactive | inactive | inactive | inactive | inactive | inactive | inactive | inactive | inactive | inactive | inactive | inactive
Clc1ccccn1 | inactive | inactive | inactive | inactive | inactive | inactive | inactive | inactive | inactive | inactive | inactive | inactive | inactive | inactive | inactive | inactive | inactive | inactive | inactive | inactive
CCC(=O)O | inactive | inactive | inactive | inactive | inactive | inactive | inactive | inactive | inactive | inactive | inactive | inactive | inactive | inactive | inactive | inactive | inactive | inactive | inactive | inactive
Nc1ccc(Nc2ccccc2)cc1 | inactive | 53.9 µM (active) and inactive and 30.6 µM (active) | inactive | inactive | inactive | inactive | inactive | inactive | inactive | inactive | inactive | inactive and 3.75 µM (active) | 7.68 µM (active) and 24.6 µM (active) and 3.89 µM (active) | inactive | inactive | inactive | inactive |  |  | 
Cc1ncc([N+](=O)[O-])n1C | inactive | inactive | inactive | inactive | inactive | inactive | inactive | inactive | inactive | inactive | inactive | inactive | inactive | inactive | inactive | inactive | inactive | inactive | inactive | 
Nc1nc2ncc(CNc3ccc(C(=O)N[C@@H](CCC(=O)O)C(=O)O)cc3)nc2c(=O)[nH]1 | inactive | inactive | inactive | inactive | inactive | inactive | inactive | inactive | inactive | inactive | inactive | inactive | inactive | inactive | inactive | inactive | inactive | inactive | inactive | inactive
CC(=O)N[C@@H](CS)C(=O)O | inactive | inactive | inactive | inactive | inactive | inactive | inactive | inactive | inactive | inactive | inactive | inactive | inactive | inactive | inactive | inactive | inactive | inactive | inactive | inactive
COc1ccccc1O | inactive | inactive | inactive | inactive | inactive | inactive | inactive | inactive | inactive | inactive | inactive | inactive | inactive | inactive | inactive | inactive | inactive | inactive | inactive | inactive
Cc1cc(=O)[nH]c(C(C)C)n1 | inactive | inactive | inactive | inactive | inactive | inactive | inactive | inactive | inactive | inactive | inactive | inactive | inactive | inactive | inactive | inactive | inactive | inactive | inactive | inactive
CCCCCCCCO | inactive | inactive | inactive | inactive | inactive | inactive | inactive | inactive | inactive | inactive | inactive | inactive | inactive | inactive | inactive | inactive | inactive | inactive | inactive | inactive
O=C1C(c2[nH]c3ccccc3c2O)=Nc2ccccc21 | inactive | inactive | inactive | inactive | inactive | inactive | inactive | inactive | inactive | inactive | inactive | inactive | inactive | inactive | inactive | inactive | inactive | inactive | inactive | inactive
CCCC(O)C(CC)CO (stereo unspecified) | inactive | inactive | inactive | inactive | inactive | inactive | inactive | inactive | inactive | inactive | inactive | inactive | inactive | inactive | inactive | inactive | inactive | inactive | inactive | inactive
